# In PubChem BioAssay AID629 (Emory University Molecular Libraries Screening Center, 2007):
# The campaign covered roughly 86,000 compounds. About 1,400 (1.6%) were called active. No stated cut-off is given here; in the data, active means inhibition above about 50%; inactive means the rest. This excerpt belongs to a sample that is enriched for actives.
# Molecular target: Estrogen receptor (Homo sapiens) (UniProt P03372)
# Test: blockers of SRC-1 peptide recruitment to ERα – biochemical, TR-FRET, ERα LBD, estradiol-bound, primary screen (AID 629);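 further: 0% = receptor plus peptide control and 100% = peptide only without receptor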
# Conditions: TR-FRET ER-alpha LBD / SRC-1 peptide, at 25.6 µM, stronger effect = higher value
# Estrogen receptor (Homo sapiens), sequence (P03372 whole entry, looked up, the tested form may be a part): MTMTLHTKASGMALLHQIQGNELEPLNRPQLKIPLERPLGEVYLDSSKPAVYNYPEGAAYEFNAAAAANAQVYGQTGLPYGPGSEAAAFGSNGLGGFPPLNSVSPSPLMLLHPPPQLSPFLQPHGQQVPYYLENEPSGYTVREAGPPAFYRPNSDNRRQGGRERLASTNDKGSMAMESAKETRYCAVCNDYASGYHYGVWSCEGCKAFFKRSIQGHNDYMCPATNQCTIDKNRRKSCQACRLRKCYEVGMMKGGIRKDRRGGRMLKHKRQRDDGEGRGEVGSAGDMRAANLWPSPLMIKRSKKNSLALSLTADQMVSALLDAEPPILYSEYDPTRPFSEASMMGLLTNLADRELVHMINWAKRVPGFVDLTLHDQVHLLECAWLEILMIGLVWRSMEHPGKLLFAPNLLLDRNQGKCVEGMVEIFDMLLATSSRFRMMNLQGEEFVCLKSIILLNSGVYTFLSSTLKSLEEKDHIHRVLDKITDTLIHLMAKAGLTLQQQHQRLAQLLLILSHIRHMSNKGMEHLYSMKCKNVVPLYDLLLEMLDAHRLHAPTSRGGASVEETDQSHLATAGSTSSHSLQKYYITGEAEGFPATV
row,SMILES,inhibition
1,O=C(Nc1ccc2c(c1)OCCO2)C(c1ccc(F)cc1)N1CCCCC1 (configuration not stated),1.74% (inactive)
2,CCOc1cc(C(=O)Nc2c(C)ccc3nsnc23)cc(OCC)c1OCC,8.18% (inactive)
3,CCO/C([O-])=N/c1c[n+](N2CCOCC2)no1,51.1% (active)
4,O=C(NCc1ccco1)c1cc(-c2cccnc2)nc2ccc(Cl)cc12,10.8% (inactive)
5,CC(C)(C)c1ccc(C(=O)NCC(=O)OCN2C(=O)c3ccccc3C2=O)cc1,0.65% (inactive)
6,COC(=O)c1cccc(N(C(=O)c2ccco2)C(C(=O)NC2CCCC2)c2ccco2)c1 (configuration not stated),-14.6% (inactive)
7,CSc1ccc(S(=O)(=O)NC2CCCCC2)cc1,6.27% (inactive)
8,CCNCCC(=O)N1c2ccccc2Sc2ccc(NC(=O)OCC)cc21,-22% (inactive)
9,Cc1nc(NC(=O)C2CCCCC2)sc1C,0.45% (inactive)
10,CC(=O)Nc1ccc(S(=O)(=O)Nc2cccc(NC(=O)C(C)(C)C)c2)cc1,-5.55% (inactive)
11,CC(C)(C)n1nnnc1C(c1ccc(Cl)cc1)N1CCSCC1 (configuration not stated),-5.89% (inactive)
12,CCC(C)n1[nH]c(=O)cc1N (configuration not stated),60.4% (active)
13,CCN1CCN(C(c2cccnc2)c2cc(Cl)c3cccnc3c2O)CC1 (configuration not stated),65.6% [fluorescence artefact?] (active)
14,CCc1nc2oc3ccccc3c(=O)c2c(=O)n1Cc1ccc(OC)cc1,21% (inactive)
15,O=C(c1ccc2c(c1)OCO2)N1CCOCC1,-17.2% (inactive)
16,c1ccc(-c2cc(-c3nnc4sc(-c5ccccn5)nn34)[nH]n2)cc1,54.2% [fluorescence artefact?] (active)
17,O=C(Cc1c[nH]c2ccccc12)OCCOC(=O)Cc1c[nH]c2ccccc12,-4.73% (inactive)
18,O=C(CN1CCN(S(=O)(=O)/C=C/c2ccccc2)CC1)NC(=O)NCc1ccco1,55% [fluorescence artefact?] (active)
19,COc1ccc(NC(=O)CSc2nnc(-c3cccs3)n2Cc2ccco2)cc1OC,-0.83% (inactive)
20,O=C(CSc1nnc(-c2cccnc2)n1CCc1ccccc1)NCc1ccccc1,-17.8% (inactive)
21,CC1Cc2ccccc2N1C(=O)CSc1nnc(-c2ccc(S(=O)(=O)N3CCCCC3)cc2)o1 (configuration not stated),72.8% [fluorescence artefact?] (active)
22,CC(=O)C1=C(C)NC(=O)NC1c1cc(Br)ccc1OCC#N (configuration not stated),-10.9% (inactive)
23,O=C(Cc1cccc2ccccc12)Nc1ccc2oc(-c3ccccc3)nc2c1,-1.24% (inactive)

row,SMILES,inhibition
1,Cn1c(=NC(=O)c2cnccn2)sc2ccccc21,56.8% [fluorescence artefact?] (active)
2,O=C(COC(=O)c1ccc(S(=O)(=O)N2CCc3ccccc3C2)cc1)NC(=O)NCc1ccco1,10.1% (inactive)
3,N#CC(=C1CCCC1)c1nc(-c2ccc(Cl)cc2)cs1,-5.55% (inactive)
4,Cc1ccc(Nc2nnc(SCc3ccccc3)s2)cc1,-0.81% (inactive)
5,CCS(=O)(=O)c1ccc2oc(SCC(=O)N3c4ccccc4CC3C)nc2c1 (configuration not stated),14% (inactive)
6,COc1nc(NC2CCCCC2)nc(N2CCCCCC2)n1,6.7% (inactive)
7,COC(=O)C1=C(Nc2ccc(C)cc2)C=C(C)C(C(=O)OC)C1c1ccc(F)cc1 (configuration not stated),-7.97% (inactive)
8,COc1ccc(C(=O)N2CC3(C)CC2CC(C)(C)C3)cc1OC (configuration not stated),-3.82% (inactive)
9,N#Cc1c(NC(=O)CSc2nc3ccccc3c(=O)n2Cc2ccco2)sc2c1CCCC2,61.9% [fluorescence artefact?] (active)
10,CCNCc1cc2cc(C)ccc2[nH]c1=O,5.96% (inactive)
11,Cn1c(=NC(=O)CSCC(=O)N2CCOCC2)sc2ccccc21,-10.2% (inactive)
12,Cc1nc2ccc(C(=O)N3CCN(c4ccccc4)CC3)cc2s1,-14.9% (inactive)
13,COc1cc(OC)c(C(=O)Nc2ccc(N(C)C)cc2)cc1OC,63.9% [fluorescence artefact?] (active)
14,O=C(Nc1ccc2oc(-c3ccc4ccccc4c3)nc2c1)c1cccs1,55% (active)
15,O=C(Cc1ccccc1)n1nc(-c2ccccc2)nc1NCc1ccco1,-2.71% (inactive)
16,COC(=O)c1c(NC(=O)CSc2nncs2)sc2c1CCCCC2,-1.55% (inactive)
17,FC(F)(F)c1nnc2sc(-c3ccco3)nn12,2.64% (inactive)
18,Cc1ccc(SCC(=O)c2cc(C)c(OC(=S)N(C)C)c(C)c2)cc1,1.54% (inactive)
19,COc1ccc(C(=O)Cc2cnn(-c3ccccc3)c2)c(O)c1,-7.1% (inactive)
20,CCOC(=O)c1ccc2c(c1)nc(SCC(=O)NC(C)C)n2CC,26.4% (inactive)
21,O=C(CN1CCCCCC1)N1c2ccccc2Sc2ccc(C(F)(F)F)cc21,-9.51% (inactive)
22,COC(=O)c1cc(NC2c3ccccc3C(=O)N2c2ccc(Cl)cn2)cc(C(=O)OC)c1 (configuration not stated),66.6% (active)
23,Cc1ccc(NC(=O)CSCC(=O)N2CCOCC2)cc1,-2.74% (inactive)

row,SMILES,inhibition
1,COc1ccc(CC(=O)Nc2ccc(-c3nnc(-c4ccccc4)o3)cc2)cc1,40.1% (inactive)
2,Cc1cccc(NC(=O)Cn2cc(C(=O)c3ccco3)c3ccccc32)c1,52.3% (active)
3,CC(Sc1nc2ccccc2c(=O)n1Cc1ccco1)C(=O)c1ccccc1 (configuration not stated),4.97% (inactive)
4,Cc1ccc(Nc2nc(CSc3nnnn3-c3ccccc3)cc(=O)[nH]2)cc1,66.8% [fluorescence artefact?] (active)
5,CCOC(=O)c1ccccc1NS(=O)(=O)c1ccc(OC)cc1,-11.3% (inactive)
6,COc1ccc(-c2nnc(SCc3cccnc3)o2)cc1,-6.1% (inactive)
7,O=C(c1cccnc1NCc1ccccc1)N1CCOCC1,-6.49% (inactive)
8,Cc1ccc(-n2c(SCC(=O)Nc3ccc4c(c3)OCO4)nnc2-c2ccoc2C)cc1,-0.65% (inactive)
9,COC(=O)c1cnn2c(C(F)(F)F)cc(-c3ccco3)nc12,62.1% (active)
10,O=C1N=C(N2CCCC2)S/C1=C\c1cccc(Br)c1,-3.71% (inactive)
11,Cc1ccc(OC(=O)c2ccccc2C(=O)OCC(F)(F)C(F)F)cc1,-6.39% (inactive)
12,Cc1cc(NC(=O)CCC(=O)N(CC(=O)NCC2CCCO2)c2ccccc2C)no1 (configuration not stated),26% (inactive)
13,CCN(CC)C(=O)CN(c1cccc(OC)c1)S(=O)(=O)c1ccc(C)cc1,0.16% (inactive)
14,CC1CCCCC1NC(=O)C1CCCN1S(=O)(=O)c1cccc2nsnc12 (configuration not stated),11.2% (inactive)
15,CCn1c(=O)c(=O)n(CC)c2cc(S(=O)(=O)N3CCc4ccccc43)ccc21,-5.41% (inactive)
16,CCC(c1nnnn1C(C)(C)C)N(Cc1cc2cccc(C)c2n2nnnc12)C1CCCC1 (configuration not stated),-3.95% (inactive)
17,COc1ccc(-c2nc3ccccc3n2CCC(C)C)cc1OC,0.74% (inactive)
18,CCc1nnc(NC(=O)CCC(=O)NCc2ccccc2OC)s1,-1.4% (inactive)
19,O=C1/C(=C/c2cccs2)CCc2ccccc21,5.05% (inactive)
20,CCOc1ccc(S(=O)(=O)NCCSc2ccccc2)cc1,0.2% (inactive)
21,COc1ccc(Cl)cc1C(=O)Nc1ccc(N(C)C(C)=O)cc1,9.29% (inactive)
22,COc1ccc(C(=O)Nc2nc(-c3ccc(S(=O)(=O)N4CCOCC4)cc3)cs2)cc1,3.26% (inactive)
23,CC(C)n1c(-c2cccs2)nc2ccccc21,-8.49% (inactive)

row,SMILES,inhibition
1,CSc1nc2nc3c(c(=O)n2[nH]1)CCC3,-5.51% (inactive)
2,Oc1ccc(-c2onc3ccc(Cl)cc23)cc1,2.22% (inactive)
3,CCCCCN1CC(O)=C(c2nc(-c3ccc(Cl)cc3)cs2)C1=N,65.8% [fluorescence artefact?] (active)
4,O=C(/C=C/NNC(=O)c1cccc(Br)c1)c1ccccc1,-3.8% (inactive)
5,Cc1ccc(-c2noc(CSc3nnnn3-c3ccccc3)n2)cc1,-3.97% (inactive)
6,CCOC(=O)c1[nH]c2ccc(OC)cc2c1NC(=O)CCN1CCN(Cc2ccccc2)CC1,0.69% (inactive)
7,O=C(CN1CCN(C(=O)c2ccco2)CC1)Nc1ccc2c(c1)OCO2,-22.6% (inactive)
8,COC(=O)c1cc2nc(-c3ccccc3)cc(C(F)(F)F)n2n1,-12% (inactive)
9,CCN(CC)C(=O)CSc1nc2ccccc2o1,-2.4% (inactive)
10,O=C(Cn1cc(C(=O)c2cccs2)c2ccccc21)NCc1cccs1,4.67% (inactive)
11,COc1ccc(-c2nnc(SCC(=O)c3ccc4c(c3)OCCO4)o2)cc1,22.7% (inactive)
12,CCc1nnc(NC(=O)CSc2nc3ccccc3c(=O)n2CCCOC)s1,14.8% (inactive)
13,OC(CN=c1sc2ccccc2n1CC(O)COc1ccccc1)COc1ccccc1 (configuration not stated),-21.1% (inactive)
14,CS(=O)(=O)c1ccc2c(c1)SC1=NC(=O)/C(=C/c3ccco3)C(=N)N12,82.8% [fluorescence artefact?] (active)
15,COc1ccc(Cc2nnc(NC(=O)Cc3cccs3)s2)cc1,97.3% [fluorescence artefact?] (active)
16,Cc1ccc(/C=N/NC(=O)C2=NNC(c3ccccc3)(c3ccccc3)C2)c(O)c1,21.9% (inactive)
17,COc1ccccc1N1CCN(C(=O)c2cn(-c3ccccc3)nc2-c2cccnc2)CC1,0.39% (inactive)
18,CCOc1nc(-c2ccc(OC)cc2)ccc1-c1noc(-c2cc(OC)c(OC)c(OC)c2)n1,9.34% (inactive)
19,COc1cccc(-c2nn(C)c3sc(C(=O)N4CCN(c5ccccc5)CC4)cc23)c1,6.81% (inactive)
20,CCCCCCc1cc2cc(-c3nnc(-c4ccccc4)o3)c(=O)oc2cc1O,53.5% (active)
21,CCc1ccccc1NC1c2ccccc2C(=O)N1c1cccnc1 (configuration not stated),-8.02% (inactive)
22,O=C(Nc1ccc(Oc2ccccc2)cc1)c1ccco1,0.33% (inactive)
23,CCCCCCc1cc2cc(-c3nnc(-c4cccc(OC)c4)o3)c(=O)oc2cc1O,-2.99% (inactive)
